# Experimental data published in PubChem BioAssay AID623877 (Johns Hopkins Ion Channel Center, 2012).
# The whole screen tested about 340,000 compounds, of which about 1,000 (0.29%) were called active.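 The calls were made as follows: active = fluorescence-ratio B-score plate-corrected deviation score at least 3 library SD below zero, with starting fluorescence score within 5 deviations; inactive = the rest.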 The full list was thinned out, with actives kept by preference.
# Biological target: Anoctamin-1 (Mus musculus) (UniProt Q8BHY3)
# Test: TMEM16A chloride channel activators or potentiators, primary screen, cell-based, HTS (AID 623877);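 as to B-score: channel opened by trigger with iodide after compound preincubation; score built on the fluorescence ratio of max minus min over baseline; more negative score means more quench and so TMEM16A activation or potentiation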
# Details: HEK293 TMEM16A/YFP-H148Q/I152L, iodide quench fluorescence, at 10 µM; active compounds read low
# Anoctamin-1 (Mus musculus), sequence (Q8BHY3 whole entry, looked up): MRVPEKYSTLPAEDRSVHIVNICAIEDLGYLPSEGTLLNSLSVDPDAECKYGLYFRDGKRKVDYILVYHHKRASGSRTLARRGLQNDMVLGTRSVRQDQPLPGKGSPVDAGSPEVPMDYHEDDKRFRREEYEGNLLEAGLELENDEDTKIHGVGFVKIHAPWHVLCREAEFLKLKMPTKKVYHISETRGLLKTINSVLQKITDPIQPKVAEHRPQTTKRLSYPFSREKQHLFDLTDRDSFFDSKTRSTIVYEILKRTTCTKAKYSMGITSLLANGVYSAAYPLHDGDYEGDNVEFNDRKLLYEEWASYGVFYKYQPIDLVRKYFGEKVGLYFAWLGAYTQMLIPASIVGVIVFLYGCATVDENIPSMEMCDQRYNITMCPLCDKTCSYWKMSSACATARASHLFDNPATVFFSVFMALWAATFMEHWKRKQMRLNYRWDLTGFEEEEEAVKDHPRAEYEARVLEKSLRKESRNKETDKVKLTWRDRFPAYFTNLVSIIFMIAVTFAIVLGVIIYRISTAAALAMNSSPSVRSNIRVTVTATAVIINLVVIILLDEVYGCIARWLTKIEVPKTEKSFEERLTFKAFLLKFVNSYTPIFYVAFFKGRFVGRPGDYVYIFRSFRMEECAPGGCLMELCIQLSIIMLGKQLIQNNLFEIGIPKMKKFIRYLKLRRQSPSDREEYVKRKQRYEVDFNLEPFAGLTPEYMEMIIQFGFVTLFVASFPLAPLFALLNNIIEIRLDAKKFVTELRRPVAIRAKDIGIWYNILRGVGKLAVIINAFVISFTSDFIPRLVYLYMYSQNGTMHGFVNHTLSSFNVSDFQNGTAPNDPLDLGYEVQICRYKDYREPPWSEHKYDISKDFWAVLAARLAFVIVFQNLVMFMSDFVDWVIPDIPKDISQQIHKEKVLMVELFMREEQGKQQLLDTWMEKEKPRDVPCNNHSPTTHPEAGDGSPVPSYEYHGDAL
row,Compound,B-score
1,CC(=O)C1(O)CCC2C3CCC4=C(Cl)C(=O)CCC4(C)C3CCC21C (stereo not given),-5.25 (active)
2,Cc1cc2ccccn2c1C(C[N+](=O)[O-])c1c(F)cccc1Cl (stereo not given),inactive
3,COc1ccc(C(=O)C2CN(C)CC2C(=O)c2ccc(OC)cc2)cc1 (stereo not given),inactive
4,Cc1nn(Cc2ccccc2Cl)c(Cl)c1C(=O)OC(C(=O)NC(N)=O)C(C)C (stereo not given),inactive
5,CC1C(=O)OC2CCN3CC=C(COC(=O)C(C)(O)C1(C)O)C23 (stereo not given),inactive
6,Cc1cc(C)cc(NC(=S)NC2CC3CCCC(C2)N3Cc2cccs2)c1 (stereo not given),inactive
7,Cc1nc2ccccn2c1P(=S)(N1CCCCC1)N1CCCCC1,-9.49 (active)
8,CCN(CC)P(=O)(Oc1cccc(C)c1)N(CC)CC,inactive
9,C=Cn1ccnc1P(=S)(c1cc(N(CC)CC)ns1)c1nccn1C=C,inactive
10,O=C(CSC1c2ccccc2-c2ccccc21)N/N=C/c1ccccc1,inactive
